MBD2 DNA inh – blocks human MBD2 binding to methylated DNA | Q9UBB5 | TR-FRET, MBD2 binding to methylated oligonucleotide | inhibition, % at 4.4 µM | 0.31% of 370,000 active; in the data active = inhibition above about 13%
Target sequence (Q9UBB5 whole entry, looked up): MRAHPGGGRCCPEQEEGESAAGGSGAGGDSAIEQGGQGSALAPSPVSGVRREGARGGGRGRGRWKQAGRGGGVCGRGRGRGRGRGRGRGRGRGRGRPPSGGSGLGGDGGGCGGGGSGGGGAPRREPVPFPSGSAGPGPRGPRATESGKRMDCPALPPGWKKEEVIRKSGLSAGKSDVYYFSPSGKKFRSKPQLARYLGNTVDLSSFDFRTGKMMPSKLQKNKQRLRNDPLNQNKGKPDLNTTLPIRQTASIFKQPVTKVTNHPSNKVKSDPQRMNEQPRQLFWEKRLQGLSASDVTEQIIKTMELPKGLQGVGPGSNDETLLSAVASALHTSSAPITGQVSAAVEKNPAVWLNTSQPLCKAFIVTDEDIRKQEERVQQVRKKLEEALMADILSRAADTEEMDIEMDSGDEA
UHRF1 binding – blocks human UHRF1 binding to methylated DNA; inhibition, % at 4.4 µM; UHRF1 binding to methylated oligo, TR-FRET; 0.75% of 370,000 active; Q96T88; AID 687016;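 note: UHRF1 SRA domain binding a hemimethylated CpG hairpin DNA probe; 0% = median of test compound wells and 100% = reference inhibitor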
rCAG binder – molecules binding r(CAG) RNA repeats | 1.3% of 370,000 active | inhibition, % at 3 µM | AID 651821 | r(CAG) RNA repeat, TO-PRO-1 dye displacement fluorescence;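 active = inhibition above the plate cutoff, the mean of all test compounds on that plate plus 3 SD, cut at about 35% in these data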;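 note: 0% = DMSO alone and 100% = 100 µM mitoxantrone as full dye displacement; higher means more dye released from RNA so lower well fluorescence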
LEDGF integ inh – blocks HIV-1 LEDGF/p75-dependent DNA integration. TR-FRET IN-LEDGF/p75 DNA integration, Eu/Cy5. 0.64% of 370,000 active. inhibition, % at 3.7 µM;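 active = inhibition above the screen-wide mean plus 3 SD, cut at about 13% in these data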;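 note: signal is the Cy5 over europium emission ratio at 671 and 618 nm; 0% = plate median of compound wells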
ABHD5 PLIN5 PPI – inhibitors of human ABHD5-perilipin-5 interaction | 0.78% of 360,000 active | inhibition, % at 4 µM | Split G. princeps luciferase complementation, luminescence, 4 h;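 active = inhibition above the mean inhibition across every tested compound plus 3 SD, cut at about 22% in these data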;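 note: 0% = DMSO only wells and the 100% control is not disclosed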
PRMT1 FP inh – inhibitors of human PRMT1; recombinant PRMT1, activity-based probe fluorescence polarization; inhibition, % at 2.79 µM; 1.3% of 370,000 active; AID 652257;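 active = inhibition above about 21% made by adding two undisclosed values, limit read from the data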
rCAG binder conf – r(CAG) RNA repeat binding, confirmation; inhibition, % at 3 µM; AID 652065; TO-PRO-1 dye displacement fluorescence; 70% of 4,300 active; shares compounds with rCAG binder;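 active = inhibition above a per-plate cutoff, the mean inhibition of sample wells plus 3 SD, cut at about 35% in these data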;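 note: loss of TO-PRO-1 fluorescence as compound displaces dye from 1x1 AA loop RNA; 0% = DMSO only wells and 100% = 100 µM mitoxantrone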
DNA CAG counter – DNA CAG dye complex inhibition counter-screen; d(CAG) DNA oligo TO-PRO-1 dye displacement, fluorescence; shares compounds with rCAG binder; 94% of 4,300 active; inhibition, % at 3 µM;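 active = inhibition above its plate's cutoff, the mean test-well inhibition plus 3 SD, cut at about 4.8% in these data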;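 note: 0% = DNA dye mix with DMSO and 100% = 100 µM mitoxantrone; hits displace the dye from DNA and so lower well fluorescence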
PRMT1 inh conf – PRMT1 (human) inhibition, FP confirmation | recombinant His-PRMT1, activity-based probe fluorescence polarization | shares compounds with PRMT1 FP inh | 42% of 3,300 active | AID 687036 | inhibition, % at 2.79 µM;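 active = mean inhibition across replicates above the hit cutoff derived for the earlier primary screen, cut at about 22% in these data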
UHRF1 ctr MBD2 – UHRF1 methyl-oligo binding inhibition as MBD2 counter-screen | shares compounds with MBD2 DNA inh | UHRF1 binding to methylated oligonucleotide, TR-FRET | inhibition, % at 4.4 µM | 25% of 1,000 active;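 note: UHRF1 SRA domain binding a labeled hemimethylated CpG hairpin DNA; 0% = vehicle only and 100% = reference inhibitor with vehicle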
MBD2 DBD conf – MBD2-DBD methyl-DNA binding inhibition, TR-FRET confirmation; shares compounds with MBD2 DNA inh; TR-FRET MBD2-DBD binding to methylated oligonucleotide; inhibition, % at 4.4 µM; 26% of 1,000 active; in the data active = inhibition above about 14%
IN multimer act – counter-screen for LEDGF/p75 integration inhibitors: HIV-1 integrase multimerization activators; shares compounds with LEDGF integ inh; TR-FRET HIV-1 integrase multimerization, biochemical; activation, % at 7.7 µM; 17% of 2,000 active; AID 1053131; in the data active = activation above about 8.9%
TR-FRET interf – TR-FRET optical interference, LEDGF/p75 integration counter-screen; TR-FRET optical interference counterscreen, HIV-1 IN multimerization; shares compounds with LEDGF integ inh; inhibition, % at 7.7 µM; 2,000 tested, under 10 active;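 active = inhibition above the mean over all tested compounds plus 3 SD, which no compound reached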;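 note: 0% = integrase with antibodies and DMSO and 100% = antibodies without integrase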
IN-LEDGF confirm – confirmation of HIV-1 LEDGF/p75-dependent integration inhibitors; AID 1053136; TR-FRET LEDGF/p75-dependent HIV-1 integration, biochemical; inhibition, % at 3.7 µM; 36% of 2,000 active; shares compounds with LEDGF integ inh; in the data active = inhibition above about 14%
* hit, by the source's call; i = inactive; x = no result shown; ! = repeats disagree. In the library only some 4.1% were active in any assay of this set; here they are far more common. Cut-off read from the data, not from the text of the source, unless noted: active = inhibition above about 21%; inactive = the rest.

SMILES	MBD2 DNA inh	UHRF1 binding	rCAG binder	LEDGF integ inh	ABHD5 PLIN5 PPI	PRMT1 FP inh	rCAG binder conf	DNA CAG counter	IN multimer act	TR-FRET interf	IN-LEDGF confirm	others
COC(=O)[C@@]1(C(C)C)N=C(c2cc(OC)c(OC)c(OC)c2)[C@]2(O1)C(=O)N(Cc1ccc(OC)cc1)c1ccc(Br)cc12	-3	-1	4	7	-1	-6	x	x	x	x	x
O=C(CCN1CCN(c2ccccc2)CC1)N/N=C/c1ccc(O)c(O)c1O	8	27*	56*	42*	-15	23*	45*	21*	49*	-174	73*
CCSc1nc(-c2ccco2)ccc1C#N	-1	8	56*	16*	16	31*	11	8.6*	-2	10	13	PRMT1 inh conf=18
Cc1ccc(N2C(=O)/C(=C/c3ccco3)SC2=S)cc1	2	11	44*	19*	-4	11	10	5.7*	0	0	11
CC1(C)Oc2ccc(C(=O)NC3CCCC3)cc2NC1=O	-2	0	1	2	x	-1	x	x	x	x	x
COC(=O)C1=C(O)/C(=C\c2ccc(CNC(=O)C(=O)Nc3ccc(C)c(C)c3)o2)N=C1C	2	9	56*	41*	-2	45*	24	12*	4	-21	6	PRMT1 inh conf=7
O=C(O)c1cccc(-n2cccc2/C=C2/NC(=O)N(c3ccc(Cl)cc3)C2=O)c1	101*	103*	72*	83*	15	32*	69*	30*	36*	-129	81*
CCOC(=O)c1sc2nc3c(SCCC#N)cc(C(=O)c4cc(F)ccc4O)cn3c(=O)c2c1C	1	-3	9	0	3	0	x	x	x	x	x
N#Cc1ccc(Cn2ccc3ccc(-c4ccc5ccn(C(=O)c6ccccc6)c5c4)cc32)cc1	1	-6	16	-1	x	0	x	x	x	x	x
O=C(OCc1ccccc1)[C@H](Cc1ccccc1)NC(=O)[C@@H]1CC=C[C@@H]2CCN(Cc3ccccc3)C(=O)[C@@H]21	2	1	x	-2	x	-2	x	x	x	x	x
CC(=O)c1ccc(NC(=O)CSc2nnc(-c3ccco3)c(-c3ccco3)n2)cc1	-1	20	45*	35*	23*	73*	37*	15*	12*	-44	45*
O=C1NCCN1c1ncc([N+](=O)[O-])s1	-8	-1	0	0	7	2	x	x	x	x	x
Cc1csc(NC(=O)CSc2sc3c(O)cc(=O)[nH]c3c2C#N)n1	52*	79*	75*	38*	-3	81*	37*	14*	41*	-144	20*	PRMT1 inh conf=8;UHRF1 ctr MBD2=11;MBD2 DBD conf=7
O=C(Nc1scc(-c2ccccc2)c1C(=O)O)c1ccc(F)cc1	2	5	36*	14*	-11	-1	23	5.0*	0	3	5
O=c1cc(-c2ccc(O)cc2)oc2c1ccc1ccccc12	2	-4	15	-2	-11	-2	x	x	x	x	x
COC(=O)[C@]12C[C@H](CC(=O)N3CCCCC3)C(=O)N(Cc3ccc(Cl)cc3Cl)C1=C[C@H](C(C)C)O[C@@H]2C1CC1	-7	-1	1	4	x	-7	x	x	x	x	x
CSc1nc(N(CCO)CCO)c2sc3nc(-c4ccco4)c4c(c3c2n1)CCC4	18*	24*	23	16*	22*	37*	x	x	12*	-60	53*	PRMT1 inh conf=39*;UHRF1 ctr MBD2=31*;MBD2 DBD conf=36*
O=C(NCC1CCCO1)c1ccc(COc2ccc(F)cc2)o1 (centres undefined)	-2	0	1	-2	10	-5	x	x	x	x	x
C(=C\c1ccco1)/c1ccc2ccccc2n1	7	25*	19	18*	12	38*	x	x	17*	-86	37*	PRMT1 inh conf=12
CC1=NN(c2ccccc2)C(=O)/C1=C/c1ccc(-c2ccc(C)c(C(=O)O)c2)o1	-2	-3	4	3	x	-4	x	x	x	x	x
CC(=O)Nc1cccc(/C(C)=N/NC(=O)c2ccc(O)cc2)c1	-5	-2	-3	2	-5	-7	x	x	x	x	x
CCC1CCc2sc(C(=O)Nc3cc(S(=O)(=O)N4CCOCC4)ccc3OC)cc2C1 (centres undefined)	3	-1	x	4	x	2	x	x	x	x	x
NC(=O)c1ccc(NC(=O)COC(=O)/C=C/c2ccc(Br)o2)cc1	27*	53*	14	22*	-2	36*	x	x	x	x	x	PRMT1 inh conf=5;UHRF1 ctr MBD2=34*;MBD2 DBD conf=22*
Cc1nnc(NC(=O)c2cc(-c3ccco3)nc3ccccc23)s1	6	26*	37*	16*	4	18	18	8.7*	3	-17	29*
O=C(O)CSc1cc(NS(=O)(=O)c2ccc(Br)cc2)c2ccccc2c1O	-9	-6	39*	25*	5	57*	57*	23*	1	-2	51*
N#Cc1c(-c2ccccc2)cc(-c2ccc3c(c2)OCO3)[nH]c1=O	1	0	6	1	-1	-4	x	x	x	x	x
O=C1C=C(O)c2c(O)cc(O)c(O)c2C1=O	49*	77*	56*	60*	6	47*	20	5.2*	103*	i	84*	UHRF1 ctr MBD2=51*;MBD2 DBD conf=26*
O=C(CSc1nnc(-c2ccco2)c(-c2ccco2)n1)c1ccccc1	17*	58*	75*	57*	-4	65*	57*	26*	4	-20	26*	UHRF1 ctr MBD2=19;MBD2 DBD conf=3
CC(=O)O[C@@H]1CCC[C@@]2(C(=O)Nc3ccccc32)[C@H]1NC(=O)C(C)C	-3	0	3	-2	x	-2	x	x	x	x	x

Assay outcomes (PubChem)
